{"source": "PubChem BioAssay AID1347426", "about": "(Functional Genomics Laboratory (NCATS/FGL), 2020)", "note": "In all, about 31,000 sequences went through this assay and about 1,400 (4.5%) were called active. Shown is part of a subset that was picked to be rich in actives. Unmarked numbers belong to inactive results.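 How the source made its calls: active means median seed-adjusted z-score above 1 or below -1; inactive means the rest.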"}
{"assay": "Novel Modifiers of Survival Motor Neuron (SMN) Protein: Gene Identification via Genome-wide siRNA Screen;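 further: luminescence tracks full-length SMN protein made from the SMN2 reporter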", "settings": "HEK293T SMN2-luciferase reporter, siRNA knockdown, 72 h; actives lie on both sides", "how_it_was_run": "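siRNA screen, 10418 genes ×3 siRNAs; 1 pmol/well, lipid reverse transfection into HEK293T SMN2-luc reporter line. 72 h, 37 °C, 5% CO2; ONE-Glo readout. Data: neg-ctrl normalized, log10, MAD; hit = MAD >1.0 or < -1.0.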"}
{"sequence": "UCGAUAUUCUAAGAUCACATT against UBE2D3", "median seed-adjusted z-score": "1.62 (active)"}
{"sequence": "GGCAUCCGCUUGUACUACATT against DBH", "median seed-adjusted z-score": 0.337}
{"sequence": "GCACAAGACGAACUCAGUATT against UBE2J2", "median seed-adjusted z-score": -0.341}
{"sequence": "GGAAAUCUGAAGACGAUAATT against CCAR1", "median seed-adjusted z-score": "-1.18 (active)"}
{"sequence": "CGCCUUGAAUGGGAGCAAATT against C2", "median seed-adjusted z-score": -0.0549}
{"sequence": "GCCUGUAAGUUAUUAAAGATT against ARL4D", "median seed-adjusted z-score": -0.523}
{"sequence": "CGAAGGAAAUGUACAGCAATT against SLC25A42", "median seed-adjusted z-score": "-1.02 (active)"}
{"sequence": "CAACUUGGACAAGACCUUATT against GYS1", "median seed-adjusted z-score": 0.874}
{"sequence": "GGAAGUUCGCAGAAAAGUATT against PDIA5", "median seed-adjusted z-score": 0.989}
{"sequence": "CGCCCGCGAUUACUACCAUTT against HSPA12B", "median seed-adjusted z-score": -0.141}
{"sequence": "CGAUCGCAAGUACCACGAATT against ATP8B1", "median seed-adjusted z-score": 0.357}
{"sequence": "CCAAAGAUAUCGGACCCUATT against PI4K2A", "median seed-adjusted z-score": -0.486}
{"sequence": "GAACCUCUAUUGUGGACAATT against TMEM1", "median seed-adjusted z-score": -0.191}
{"sequence": "CUGAUGCUCUGUAUCCCAATT against TNRC4", "median seed-adjusted z-score": 0.801}
{"sequence": "CUGUCGCUGUCUGACCAGATT against ESRRA", "median seed-adjusted z-score": -0.833}
{"sequence": "CCAGGCUAUCUUUCCGAUATT against PTPN3", "median seed-adjusted z-score": -0.535}
{"sequence": "GGAACUCGUGCAUCUCCAATT against CD93", "median seed-adjusted z-score": -0.0879}
{"sequence": "CGAUAUCUGACGCAGCUAATT against RPS6KA2", "median seed-adjusted z-score": 0.139}
{"sequence": "AAGAAGAAGUGGACACUGATT against FGFRL1", "median seed-adjusted z-score": -0.111}
{"sequence": "GGAUGUUAGUAAACUCUCUTT against PSMA4", "median seed-adjusted z-score": 0}
{"sequence": "GCAGACAAGUCAACCGUGATT against FRK", "median seed-adjusted z-score": -0.14}
{"sequence": "CCAGGACAUUCGAAAGCGATT against TRAF4", "median seed-adjusted z-score": "-1.16 (active)"}
{"sequence": "UGCUCGUGCUCGUUCCAAATT against ING4", "median seed-adjusted z-score": -0.152}
{"sequence": "GCUCUACUAUUUCUACGAUTT against SPPL2B", "median seed-adjusted z-score": 0.0324}
{"sequence": "GCUGCAUUGUGGGUGAUGATT against PTGIR", "median seed-adjusted z-score": -0.0806}
{"sequence": "GAUGAUAGCCAAACCCUCATT against ZNF626", "median seed-adjusted z-score": 0.185}
{"sequence": "GCUGAUCUAUCACAAACCATT against SERPINA2", "median seed-adjusted z-score": 0.285}
{"sequence": "GGAGCACAGAAUACCGGAATT against C3orf64", "median seed-adjusted z-score": 0.0771}
{"sequence": "GGACCGCUACUCUGAGUAUTT against KCNH6", "median seed-adjusted z-score": 0.424}
{"sequence": "CGAGCUACAGGAACAUCUUTT against LSS", "median seed-adjusted z-score": -0.302}
{"sequence": "CCAGGACUUUGUUACUGCATT against TIGD6", "median seed-adjusted z-score": -0.443}
{"sequence": "CUCUGGUAGAAUCCAAUUATT against GIN1", "median seed-adjusted z-score": -0.0585}
{"sequence": "CCUCAUGCCUUAAUGAUCATT against ZNF561", "median seed-adjusted z-score": -0.00904}
{"sequence": "CAGAGAAACGAGUCUUUAATT against ST6GALNAC5", "median seed-adjusted z-score": -0.0321}
{"sequence": "GAACUUCACUUAGGACAUUTT against ATP6V1G1", "median seed-adjusted z-score": 0.311}
{"sequence": "GAGAGAAACUGUCAGAGUATT against RNF185", "median seed-adjusted z-score": -0.388}
{"sequence": "GCACGAUAUAUAUAGCUAUTT against RIPK2", "median seed-adjusted z-score": 0.176}
{"sequence": "CUACUUAAGUGUGAUAAUATT against OCLN", "median seed-adjusted z-score": 0.232}
{"sequence": "CCGCUUCACAGGUAGUUAATT against NUP93", "median seed-adjusted z-score": "1.01 (active)"}
{"sequence": "AGCUGGGCUUUAUCGUGGATT against P2RX2", "median seed-adjusted z-score": 0.0454}
{"sequence": "GAAUUGGAGAGCACCAAUATT against POLR2B", "median seed-adjusted z-score": "-4.81 (active)"}
{"sequence": "GGAUCAUGCUGAGAUGCAATT against RASAL2", "median seed-adjusted z-score": 0}
{"sequence": "GCAUCGGCAUCUUCACGCUTT against FZD5", "median seed-adjusted z-score": -0.129}
{"sequence": "GCCCAACAAGUGCAUGUUUTT against GLIS1", "median seed-adjusted z-score": 0.838}
{"sequence": "GAGAAGUCGAGGCUCUUUATT against WNT6", "median seed-adjusted z-score": 0.027}
{"sequence": "CGGGAUUUAUAGGCAAUGATT against RNASEH1", "median seed-adjusted z-score": -0.0205}
{"sequence": "GUGUGAUGAUAUUCGAAAATT against SGPP1", "median seed-adjusted z-score": 0.0859}
{"sequence": "GUCACUAGCUUAUCUUGAATT against VEGFA", "median seed-adjusted z-score": 0.495}
{"sequence": "AGAAGUUCAUGGUCGGAGATT against SULT1A1", "median seed-adjusted z-score": -0.26}
{"sequence": "UAAUCAAGCUGAAAACAGATT against TRYX3", "median seed-adjusted z-score": "2.3 (active)"}
{"sequence": "CGUAAAUCCCUAAUCUUUATT against FOXJ1", "median seed-adjusted z-score": -0.553}
{"sequence": "CAAUGAAGACUGAUGUAUUTT against SLC9A2", "median seed-adjusted z-score": "-1.02 (active)"}
{"sequence": "CACAAUGAGUUAACUGAUATT against LILRB4", "median seed-adjusted z-score": -0.104}
{"sequence": "GUUAUCCUCUAAUUGAUAATT against B3GALNT1", "median seed-adjusted z-score": 0.128}
{"sequence": "GGAGUGUGAUCGACCCUCATT against KRTAP5-5", "median seed-adjusted z-score": "-1.07 (active)"}
{"sequence": "AACUGAACAUAGCAGAAUUTT against ZNF85", "median seed-adjusted z-score": "-1.01 (active)"}
{"sequence": "GCCGUGACAUGAUAGGCAUTT against DDX41", "median seed-adjusted z-score": -0.611}
{"sequence": "CAAACGUGGACUGUCCAAATT against CA4", "median seed-adjusted z-score": 0.0549}
{"sequence": "CCUUAAUCCUUUGUUAACATT against KPNA6", "median seed-adjusted z-score": "-1.54 (active)"}
{"sequence": "GGCGAAAAAUUGCUACCGATT against PSMC2", "median seed-adjusted z-score": "-1.96 (active)"}
{"sequence": "AACCUAUAAUGAGGAUGUATT against ZNRF2", "median seed-adjusted z-score": 0}
{"sequence": "CGAGUAUGGUUUCCGCAAATT against UHMK1", "median seed-adjusted z-score": -0.269}
{"sequence": "CAGUCGUUGCUGUCAAAAATT against RGS9", "median seed-adjusted z-score": 0.0665}
{"sequence": "CGGCGUCUCUACUACGUCUTT against CLEC11A", "median seed-adjusted z-score": "-1.1 (active)"}
{"sequence": "CUAUGAGGAAUGUCGCAGATT against XPO1", "median seed-adjusted z-score": "1.12 (active)"}
{"sequence": "CGACAAGUCUGACAGGGAUTT against PQBP1", "median seed-adjusted z-score": "-1.12 (active)"}
{"sequence": "GCACGAAGCUUUCCCUGGATT against KRT78", "median seed-adjusted z-score": 0.306}
{"sequence": "GCGCAGCUCUGGAAUUUGATT against OXCT2", "median seed-adjusted z-score": -0.449}
{"sequence": "GCCUCUAAGUCUCGAGGAATT against TRPM3", "median seed-adjusted z-score": -0.633}
